Compound activity as filed in PubChem.
Compounds with a hit are over-represented: about 3.7% of the library has one in this group of screens.
RE007 growth inh = qHTS Assay for Inhibitors of the HIV-1 protein Vpr; hit rate 0.21% among 360,000; AID 651644, 2012; Potency, µM (series often up to 92.2 µM), for inactives: top-dose activity change, negative = less growth, most hits filed as inhibitors; S. pombe RE007 Vpr strain, BacTiter-Glo ATP luminescence, 24 h; active = well fitted falling curve with a large enough effect; also: nearly all actives have a fitted effect of over 50% in size
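Fission yeast strain RE007, carrying one chromosomally integrated HIV-1 vpr copy, was seeded at OD 0.01 in PMG+AL medium with 23 nL pinned compound. After 24 h at 30 °C and 99% humidity, viability was read by BacTiter-Glo luminescence.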
FMDV inh = High Throughput Screening for Foot and Mouth Disease Virus Antivirals; Potency, µM (series often up to 57.9 µM), for inactives: at the top dose activity change, negative = inhibition, actives largely listed as inhibitors; FMDV antiviral cell-based qHTS; AID 1159524, 2015; hit rate 1.2% among 410,000; calls by dose curve; tested in HEK293T cells; also: read-out not given here; nearly all actives have a fitted effect of over 45% in size
Sm TGR inh = qHTS Assay for the Inhibitors of Schistosoma Mansoni Peroxiredoxins; Schistosoma mansoni thioredoxin glutathione reductase (TGR), Q962Y6; purified TGR, DTNB reduction, TNB absorbance 405 nm; Potency, µM (highest dose often 114 µM), for the others: top-dose activity change, negative = inhibition, actives largely listed as inhibitors; hit rate 3% among 360,000; also: nearly all actives have a fitted effect of over 60% in size
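Kinetic colorimetric format: TGR-catalysed, NADPH-driven DTNB reduction monitored via TNB absorbance. Enzyme dispensed at 20 nM; compound exposure 15 min at room temperature before reaction start.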
TbPYK inhibitor = qHTS of Trypanosoma Brucei Inhibitors. hit rate 0.12% among 410,000. TbPYK enzyme, Kinase-Glo Plus ATP luminescence, 45 min. Potency, µM (doses to about 76.8 µM), without a hit: at the top dose activity, negative = inhibition, actives largely listed as inhibitors. AID 624173, 2012; also: nearly all actives have a fitted effect of over 50% in size
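Activity of T. brucei pyruvate kinase was followed by Kinase-Glo Plus luminescence after the enzyme reacted 45 min at room temperature with 130 uM ADP (final) and substrate. Test compounds were added before ADP at multiple concentrations.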
* = called active by the depositor; / = not tested or not shown. Unless noted, calls follow the shape of the dose curve; as a rule, active = well fitted curve in the direction sought with a large enough effect; inconclusive = small, poorly fitted or top-dose-only effect, or another doubt; inactive = no such curve, though single readings can be large; an effect the other way counts as inactive or inconclusive. % is scaled to controls: 0 for no effect and ±100 for the full control effect; potency is read from the fitted curve at half-maximal effect.

SMILES	RE007 growth inh	FMDV inh	Sm TGR inh	TbPYK inhibitor
Cc1c(O)c(O)cc2c1CC=C1[C@]3(C)CC[C@]4(C)CC[C@@](C)(C(=O)O)CC4[C@]3(C)CC[C@]12C (stereo partly drawn)	/	25µM*	/	/
Cc1nc2nc(NC(=O)c3ccccc3F)[nH]n2c(=O)c1Cl	/	-20%	6%	-1%
Cc1ccc(/C=C/C(=O)N2CCc3ccccc32)o1	-90%	-30%	45µM*	20µM*
CN(C)c1nc2cc(Cl)ccc2cc1CN(Cc1ccc2c(c1)OCO2)C(=O)c1ccoc1	/	6%	/	/
Cc1ccc(NC(=O)Cn2cnc3c2c(=O)n(C)c(=O)n3C)cc1C	/	-14%	8%	3%
Cc1cc(Cl)ccc1N(CC(=O)NCCSCc1ccco1)S(C)(=O)=O	14%	-9%	18µM*	-8%
COCC(=O)Nc1cc(C(=O)N2CCCC(C(N)=O)C2)cc2nc(-c3ccccc3)n(C)c12 (stereo not drawn)	/	-6%	/	/
Cc1ccccc1N=Nc1c(O)n(C)c2ccccc12	-7%	1%	35µM*	-17%
